Test in all cases: log2 fold change, soluble protein after heating vs DMSO (PISA); higher = thermal stabilisation; K562 cells, 10 uM, 30 min; active = over 0.2 and 3.5 SD of the protein, either way, in both replicates (recomputed)
Compound in assay [1]: NC(=O)Nc1cc(-c2cccc(F)c2)sc1C(=O)N[C@H]1CCCNC1
Summed up: (§1)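 K562 cells (2×10^6 cells/mL) were treated with 10 μM compound for 30 min, and aliquots were heated for 3 min over 48°C-58°C. Pooled aliquots were extracted in PBS with 0.5% NP-40 at 4°C, and the supernatant after 21,000xg for 90 min was measured by TMTpro 16plex LC-MS/MS with channel sums equalised. Reported thermal stability, relative to control samples and from duplicates, is a log2 fold change.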

Compound in assay [2]: NC1(c2ccc(-c3nc4ccn5c(=O)[nH]nc5c4cc3-c3ccccc3)cc2)CCC1
Summed up:
as §1

Compound in assay [3]: NCC(=O)Nc1ccc(-n2nc(C(F)(F)F)cc2-c2ccc3c(ccc4ccccc43)c2)cc1
The gist of the method:
as §1

Compound in the next assay: Nc1ccccc1NC(=O)c1ccc(CNC(=O)OCc2cccnc2)cc1 [entinostat]
Summed up: as §1

Compound in the next assay: O=C(CCCCCCC(=O)Nc1ccccc1)NO [vorinostat]
Summed up: as §1

Compound in a further assay: O=C(CCCCCCNC(=O)c1cnc(N(c2ccccc2)c2ccccc2Cl)nc1)NO [citarinostat]
The gist of the method:
as §1

Compound in another assay: O=C(O)c1ccc2c(c1)nc(Nc1cccc(Cl)c1)c1ccncc12 [silmitasertib]
Summed up:
as §1

Compound in assay [4]: O=C1NC(=O)C(c2cnc3ccccn23)=C1c1cn2c3c(cc(F)cc13)CN(C(=O)N1CCCCC1)CC2
Summed up: as §1

Compound in assay [5]: c1cc(OCCN2CCCCC2)cc(-c2n[nH]c3ccc(-c4nnc[nH]4)cc23)c1
The gist of the method: as §1

Compound in the next assay: c1cn2cc(-c3ccc4cn[nH]c4c3)nc(Nc3ccc(N4CCOCC4)cc3)c2n1 [entospletinib]
Summed up:
as §1

Compound in assay [6]: NC(=O)c1cnc(N[C@@H]2CCCC[C@@H]2N)nc1Nc1cccc(-n2nccn2)c1
Summed up:
as §1

Of roughly 7,900 targets only a part is listed; those with a hit were picked by preference. About 0.6% of all pairs of compound and target were hits. Values without a mark were called inactive.

Chain of UniProt Q8WUI4 (Q8WUI4 whole entry, looked up): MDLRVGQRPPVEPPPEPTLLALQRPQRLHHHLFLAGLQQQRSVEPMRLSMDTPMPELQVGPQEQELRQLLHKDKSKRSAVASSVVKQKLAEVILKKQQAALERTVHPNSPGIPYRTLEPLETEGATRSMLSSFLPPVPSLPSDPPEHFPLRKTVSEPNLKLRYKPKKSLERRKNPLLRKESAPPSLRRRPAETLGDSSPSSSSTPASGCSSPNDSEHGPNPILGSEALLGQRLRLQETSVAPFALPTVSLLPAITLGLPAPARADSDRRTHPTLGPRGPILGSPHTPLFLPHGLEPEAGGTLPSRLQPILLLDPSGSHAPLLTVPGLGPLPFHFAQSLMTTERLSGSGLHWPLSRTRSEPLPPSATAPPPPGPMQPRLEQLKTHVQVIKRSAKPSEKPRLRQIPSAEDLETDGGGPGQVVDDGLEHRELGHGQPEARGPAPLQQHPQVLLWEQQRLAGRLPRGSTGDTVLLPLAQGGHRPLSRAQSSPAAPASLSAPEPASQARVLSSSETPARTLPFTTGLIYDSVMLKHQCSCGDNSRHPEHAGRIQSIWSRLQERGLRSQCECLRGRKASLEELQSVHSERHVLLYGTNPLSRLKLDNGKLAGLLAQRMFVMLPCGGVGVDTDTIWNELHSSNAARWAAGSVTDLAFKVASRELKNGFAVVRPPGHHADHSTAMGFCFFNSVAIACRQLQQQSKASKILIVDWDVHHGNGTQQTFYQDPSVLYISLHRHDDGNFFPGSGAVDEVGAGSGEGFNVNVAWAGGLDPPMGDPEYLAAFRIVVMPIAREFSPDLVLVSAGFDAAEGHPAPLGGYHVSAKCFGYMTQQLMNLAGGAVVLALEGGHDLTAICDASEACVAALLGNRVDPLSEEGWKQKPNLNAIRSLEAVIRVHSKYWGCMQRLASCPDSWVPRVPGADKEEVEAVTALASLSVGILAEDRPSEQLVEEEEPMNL
Chain of UniProt Q13547 (Q13547 whole entry, looked up): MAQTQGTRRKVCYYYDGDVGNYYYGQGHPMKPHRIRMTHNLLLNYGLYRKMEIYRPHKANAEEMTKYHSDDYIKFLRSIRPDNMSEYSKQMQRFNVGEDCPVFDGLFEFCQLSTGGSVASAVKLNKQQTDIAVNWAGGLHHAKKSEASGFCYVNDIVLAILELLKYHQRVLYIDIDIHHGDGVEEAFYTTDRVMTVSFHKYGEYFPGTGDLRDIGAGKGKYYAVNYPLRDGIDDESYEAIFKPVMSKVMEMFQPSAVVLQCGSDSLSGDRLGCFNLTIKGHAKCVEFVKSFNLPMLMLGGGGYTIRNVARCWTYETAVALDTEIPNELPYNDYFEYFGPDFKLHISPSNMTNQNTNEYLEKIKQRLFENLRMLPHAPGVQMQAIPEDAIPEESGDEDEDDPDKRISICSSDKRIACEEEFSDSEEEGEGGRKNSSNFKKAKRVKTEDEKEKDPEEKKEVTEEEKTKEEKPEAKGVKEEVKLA
Chain of UniProt Q9Y324 (Q9Y324 whole entry, looked up): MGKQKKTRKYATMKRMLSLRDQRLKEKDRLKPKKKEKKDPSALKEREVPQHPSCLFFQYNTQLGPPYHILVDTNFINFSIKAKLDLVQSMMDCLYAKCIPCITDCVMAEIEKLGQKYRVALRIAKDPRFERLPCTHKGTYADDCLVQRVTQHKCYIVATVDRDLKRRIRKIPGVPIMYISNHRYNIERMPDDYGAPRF
Chain of UniProt Q9HCG7 (Q9HCG7 whole entry, looked up): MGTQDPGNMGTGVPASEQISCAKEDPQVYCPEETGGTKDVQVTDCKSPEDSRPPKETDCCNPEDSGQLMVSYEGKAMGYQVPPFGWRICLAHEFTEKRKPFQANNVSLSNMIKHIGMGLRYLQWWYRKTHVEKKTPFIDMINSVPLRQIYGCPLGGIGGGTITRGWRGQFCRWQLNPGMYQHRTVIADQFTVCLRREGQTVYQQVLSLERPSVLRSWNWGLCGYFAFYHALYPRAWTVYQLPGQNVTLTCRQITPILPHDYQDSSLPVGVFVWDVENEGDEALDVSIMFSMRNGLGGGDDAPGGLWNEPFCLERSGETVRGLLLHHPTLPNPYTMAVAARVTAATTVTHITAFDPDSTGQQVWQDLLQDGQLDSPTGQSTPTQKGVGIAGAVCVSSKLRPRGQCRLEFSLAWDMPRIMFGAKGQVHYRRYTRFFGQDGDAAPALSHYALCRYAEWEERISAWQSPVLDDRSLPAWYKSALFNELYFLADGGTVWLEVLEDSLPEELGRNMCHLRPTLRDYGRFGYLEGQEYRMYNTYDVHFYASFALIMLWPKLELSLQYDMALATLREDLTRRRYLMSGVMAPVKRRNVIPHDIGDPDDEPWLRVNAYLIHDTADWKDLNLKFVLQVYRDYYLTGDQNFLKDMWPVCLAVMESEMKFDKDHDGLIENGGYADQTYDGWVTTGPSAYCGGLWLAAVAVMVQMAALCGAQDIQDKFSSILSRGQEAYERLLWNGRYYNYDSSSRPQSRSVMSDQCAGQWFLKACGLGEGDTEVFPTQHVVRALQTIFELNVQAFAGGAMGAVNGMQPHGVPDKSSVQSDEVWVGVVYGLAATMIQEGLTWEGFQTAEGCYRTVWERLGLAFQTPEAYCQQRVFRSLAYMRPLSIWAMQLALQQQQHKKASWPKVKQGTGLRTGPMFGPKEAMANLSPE
Chain of UniProt Q969S8 (Q969S8 whole entry, looked up): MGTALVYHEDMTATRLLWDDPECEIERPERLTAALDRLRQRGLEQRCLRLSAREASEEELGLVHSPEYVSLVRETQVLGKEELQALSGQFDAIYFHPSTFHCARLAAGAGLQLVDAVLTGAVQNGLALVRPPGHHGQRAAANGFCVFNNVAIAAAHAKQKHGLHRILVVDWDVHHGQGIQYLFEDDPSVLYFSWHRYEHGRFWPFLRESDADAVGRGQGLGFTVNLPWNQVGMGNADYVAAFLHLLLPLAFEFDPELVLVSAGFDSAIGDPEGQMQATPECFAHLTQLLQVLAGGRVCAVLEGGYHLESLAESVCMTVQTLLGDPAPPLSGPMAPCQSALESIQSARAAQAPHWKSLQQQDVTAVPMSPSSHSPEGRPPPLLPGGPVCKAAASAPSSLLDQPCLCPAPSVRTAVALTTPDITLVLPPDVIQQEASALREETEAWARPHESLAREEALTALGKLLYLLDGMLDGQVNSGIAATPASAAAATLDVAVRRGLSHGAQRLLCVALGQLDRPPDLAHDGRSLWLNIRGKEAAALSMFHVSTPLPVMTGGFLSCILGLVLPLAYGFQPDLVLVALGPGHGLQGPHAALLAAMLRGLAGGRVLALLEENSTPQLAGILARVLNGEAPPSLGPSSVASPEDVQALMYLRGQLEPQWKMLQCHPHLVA
Chain of UniProt O14526 (O14526 whole entry, looked up): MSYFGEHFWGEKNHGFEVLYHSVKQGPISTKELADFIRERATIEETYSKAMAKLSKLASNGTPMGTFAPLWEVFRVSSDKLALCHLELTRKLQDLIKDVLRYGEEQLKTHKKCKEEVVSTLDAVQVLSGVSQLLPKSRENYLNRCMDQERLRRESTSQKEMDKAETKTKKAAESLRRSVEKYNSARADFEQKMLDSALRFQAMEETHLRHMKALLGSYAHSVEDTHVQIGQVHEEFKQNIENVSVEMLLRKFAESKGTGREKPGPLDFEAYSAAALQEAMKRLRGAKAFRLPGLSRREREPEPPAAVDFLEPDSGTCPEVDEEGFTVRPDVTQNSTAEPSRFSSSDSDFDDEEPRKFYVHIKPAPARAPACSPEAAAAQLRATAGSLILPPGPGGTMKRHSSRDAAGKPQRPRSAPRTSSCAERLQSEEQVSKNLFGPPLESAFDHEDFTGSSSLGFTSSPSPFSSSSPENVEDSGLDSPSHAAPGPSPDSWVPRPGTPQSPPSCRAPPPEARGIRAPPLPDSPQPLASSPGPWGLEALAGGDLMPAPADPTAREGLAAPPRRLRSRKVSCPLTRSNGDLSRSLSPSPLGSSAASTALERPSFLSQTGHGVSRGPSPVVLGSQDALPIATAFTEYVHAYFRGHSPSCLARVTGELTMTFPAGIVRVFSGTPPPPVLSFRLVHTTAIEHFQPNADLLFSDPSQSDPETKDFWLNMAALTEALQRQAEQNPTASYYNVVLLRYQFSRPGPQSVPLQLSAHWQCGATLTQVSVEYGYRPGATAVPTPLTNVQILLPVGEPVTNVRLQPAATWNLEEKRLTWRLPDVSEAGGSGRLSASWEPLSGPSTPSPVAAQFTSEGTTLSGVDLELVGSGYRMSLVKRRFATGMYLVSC
Chain of UniProt Q8IVP5 (Q8IVP5 whole entry, looked up): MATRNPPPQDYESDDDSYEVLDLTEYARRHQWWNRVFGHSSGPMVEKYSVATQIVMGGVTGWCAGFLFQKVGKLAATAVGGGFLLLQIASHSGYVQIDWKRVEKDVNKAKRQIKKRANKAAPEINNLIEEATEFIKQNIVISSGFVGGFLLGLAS
Chain of UniProt Q13227 (Q13227 whole entry, looked up): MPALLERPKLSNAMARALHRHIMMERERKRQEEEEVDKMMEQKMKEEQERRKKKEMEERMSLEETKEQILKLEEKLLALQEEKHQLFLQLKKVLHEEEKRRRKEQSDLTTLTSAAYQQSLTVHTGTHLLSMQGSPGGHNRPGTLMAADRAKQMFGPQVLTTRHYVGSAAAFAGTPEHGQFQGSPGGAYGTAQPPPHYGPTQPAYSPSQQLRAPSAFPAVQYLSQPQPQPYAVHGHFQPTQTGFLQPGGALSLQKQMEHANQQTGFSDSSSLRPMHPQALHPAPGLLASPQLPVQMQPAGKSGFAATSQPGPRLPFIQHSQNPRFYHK
Chain of UniProt Q9Y248 (Q9Y248 whole entry, looked up): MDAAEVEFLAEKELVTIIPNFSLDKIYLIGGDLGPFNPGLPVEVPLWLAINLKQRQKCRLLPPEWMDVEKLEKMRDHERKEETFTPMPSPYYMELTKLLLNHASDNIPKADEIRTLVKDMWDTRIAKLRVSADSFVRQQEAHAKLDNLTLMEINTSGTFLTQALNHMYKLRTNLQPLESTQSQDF
Chain of UniProt P01344 (P01344 whole entry, looked up): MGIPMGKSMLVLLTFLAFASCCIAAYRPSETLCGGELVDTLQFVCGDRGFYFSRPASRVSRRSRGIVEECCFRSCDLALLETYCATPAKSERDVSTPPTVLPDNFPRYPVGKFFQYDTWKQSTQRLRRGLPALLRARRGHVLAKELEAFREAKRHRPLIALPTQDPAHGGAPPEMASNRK

For the target FCF1 (UniProt Q9Y324), the log2 fold change in assay [1] was 0.244; in assay [2], 0.097; in [3], 0.36; in the assay with entinostat, 0; in the assay with vorinostat it was -0.045; with citarinostat, -0.137. The log2 fold change in the assay with silmitasertib was 0.099; in assay [4], 0.349; in [5], -0.375; with entospletinib, -0.269.
For GBA2 (UniProt Q9HCG7), the log2 fold change in assay [1] is -0.008; in assay [6] it was -0.006; in assay [2], -0.108; in [3], -0.129; with entinostat it was -0.023; in the assay with citarinostat, -0.332. Besides, the log2 fold change with silmitasertib was 0.124; in [4] it was -0.027; in [5] it was -0.211; in the assay with entospletinib, -0.108.
As to HDAC10 (UniProt Q969S8), the log2 fold change was 0.061 in assay [6]; -0.076 in assay [2]; -0.033 in assay [3]; 0.208 with vorinostat; 0.062 with citarinostat; -0.271 with silmitasertib. The log2 fold change in assay [5] was -0.09; with entospletinib, 0.058.
As to HDAC7 isoform 5 (UniProt Q8WUI4), the log2 fold change was 0.009 in assay [1]; 0.123 in assay [6]; 0.188 in [2]; -0.036 in assay [3]; 0.027 with vorinostat; 0.032 with citarinostat. Further, the log2 fold change with silmitasertib was 0.021; in assay [4] it was 0.032; in [5], -0.163; with entospletinib, -0.024.
As for GPS2 (UniProt Q13227), the log2 fold change was 0.041 in assay [1]; 0.079 in assay [2]; -0.106 in [3]; -0.015 with entinostat; -0.023 with citarinostat; 0.031 with silmitasertib. The log2 fold change in assay [4] was -0.005; in assay [5], -0.092; with entospletinib, 0.058.
Consider IDH3A isoform 2 (UniProt P50213), for which the log2 fold change in assay [6] is -0.06.
Turning to FIZ1 (UniProt Q96SL8), the log2 fold change in assay [1] is 0.026; in assay [2], 0.097; in assay [3] it was 0.061; in the assay with entinostat, -0.257; with vorinostat, 0.044; with citarinostat, -0.12. Moreover, the log2 fold change in the assay with silmitasertib was -0.103; in assay [4], 0.06; in assay [5] it was 0.041; in the assay with entospletinib it was 0.042.
Turning to HDAC1 (UniProt Q13547), the log2 fold change was -0.015 in [1]; 0.128 in assay [6]; -0.017 in assay [2]; 0.006 in [3]; 1.79 (active) with vorinostat; 1.52 (active) with citarinostat. The log2 fold change is 0.06 with silmitasertib, -0.03 in [4], 0.003 in assay [5] and -0.014 with entospletinib.
IGF2 isoform 3 (UniProt P01344): the log2 fold change in assay [3] is -0.004.
Regarding FBXO9 (UniProt Q9UK97), the log2 fold change in assay [2] was -0.079; in [3], -0.112; in the assay with vorinostat, 0.109; with citarinostat, 0.157; with silmitasertib, 0.132; in [5], 0.054. The log2 fold change in the assay with entospletinib is -0.065.
Take FCHO1 (UniProt O14526): the log2 fold change is -0.001 in assay [1]; -0.21 in assay [6]; -0.119 in [2]; 0.054 in [3]; -0.032 with entinostat; -0.086 in the assay with citarinostat. The log2 fold change with silmitasertib was -0.24; in [4], -0.102; in assay [5] it was 0.302; with entospletinib, -0.059.
In the case of GINS2 (UniProt Q9Y248), the log2 fold change in assay [1] was -0.086; in [2], -0.024; in assay [3], 0.022; with entinostat it was 0.533 (active); with vorinostat, -0.01; in the assay with citarinostat, 0.028. The log2 fold change in the assay with silmitasertib is -0.031; in assay [4], -0.163; in assay [5] it was -0.026; with entospletinib, 0.012.
With FUNDC1 (UniProt Q8IVP5), the log2 fold change is -0.058 in [1], -0.104 in assay [2], 0.01 in the assay with entinostat and 0.055 with silmitasertib.
Turning to H3-3A (UniProt P84243), the log2 fold change in [1] was 0.072; in assay [2] it was -0.095; in assay [3] it was -0.096; with entinostat it was 0.104; with citarinostat, 0.157; with silmitasertib, -0.046. Also, the log2 fold change in [5] was 0.028; in the assay with entospletinib it was -0.131.
Regarding FAT1 (UniProt Q14517), the log2 fold change is -0.018 in assay [1]; 0 in [2]; -0.075 in assay [3]; 0.015 in the assay with entinostat; -0.04 with vorinostat; 0.176 with silmitasertib. In addition, the log2 fold change in assay [4] was -0.051.
With GOLGA8R (UniProt I6L899), the log2 fold change in assay [6] was -0.1; in assay [3], 0.02; in the assay with vorinostat, 0.073; with citarinostat it was 0.09; in [5], 0.006; with entospletinib, -0.056.

These data come from the supplement of paper PMC10849652.
